Our source for the growth inhibition values is PubChem BioAssay (NCI).

This is part of a sample that, as a whole, favours compounds with a hit. Of some 79,000 tested, about 15% had one in any assay. A number with no mark means an inactive call. Calls of active or inactive are those of the source. Rule as the data show it: active = growth inhibition above about 70%; inactive = the rest.

This assay in a line: NCI Yeast Anticancer Drug Screen. Data for the rad50EPP+ strain (AID 151).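 Also: 0% = growth of vehicle-treated control cultures.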 To be noted: S. cerevisiae rad50 mutant strain, at 11.0 µM, hits give high values. The method in brief:
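Read-out is yeast growth inhibition relative to vehicle; cells used were the rad50EPP+ strain.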
Consider `C/C(=N\NC(=S)SCc1ccccc1)c1ccccn1`, for which the growth inhibition is 78% (active). The value for `CC[C@@]1(O)C(=O)OCc2c1cc1n(c2=O)Cc2cc3c(N)cccc3nc2-1` was 53%; that for `CN(C)c1ccc(Sc2ccc3nc(N)nc(N)c3c2)cc1` was 24%. The value for `CC(=O)OCCOCNC(=S)N/N=C(\C)c1cnccn1` was -9%; that for `COc1ccc(C2c3cc4c(cc3OC(C)(O)C2C)OCO4)c(OC)c1` (centres undefined) was 12%; that for `COc1cc(C2SCC(=O)N2c2ccc(-c3ccc(-n4c(-c5ccccc5)nc5ccccc5c4=O)cc3)cc2)cc(OC)c1OC` (centres undefined) was 3%.

Regarding `COc1ccc(Br)c(C(=O)Sc2nnnn2-c2cccc(Cl)c2)c1`, the growth inhibition is 9%.

With `O=C(NNc1ccnc2cc(Cl)ccc12)/C(=C\c1ccccc1Cl)NC(=O)c1ccccc1`, the growth inhibition is 91% (active). The value for `CSC(=S)Nc1cccc(C)n1` was -27%; that for `O=C(/C=C\c1ccc(Cl)cc1Cl)c1cccs1` was 47%. The value for `COc1ccc(-c2cn(-c3ccc(I)cc3)c3ncnc(N)c23)cc1` was 6%; that for `CN(C)c1ccc(C(C#N)=C(C#N)C#N)cc1` was 7%; that for `COc1cc(/C=C2\CCc3ccccc3C2=O)cc(OC)c1OC` was 17%. The value for `CC(C)/C(Cl)=N\OC(=O)Nc1cccc(Cl)c1` was 1%; that for `CC1(C)[C@@H]2CC[C@]1(C)[C@H](OC(=O)CSC#N)C2` was 9%. Take `NNC(=O)CCc1ccc2ccc3ccccc3c2c1`: the growth inhibition is 15%.

Regarding `COc1ccc(/C(C)=N/OC(=O)c2c(-c3ccccc3Cl)noc2C)cc1CN1CCOCC1`, the growth inhibition is -41%. The value for `C=CC(C)(O)CCC1C(=C)C(O)CC2C(C)(C)CCCC12C` (centres undefined) was 12%; that for `S=C(Nc1ccc(Cl)c(Cl)c1)SCc1ccc2c(c1)OCO2` was 99% (active). The value for `COc1cc(C2C3=C(COC3=O)Oc3cc4c(cc32)OCO4)ccc1O` (centres undefined) was -3%; that for `S=C(Nc1ccc(Cl)cc1)SC1CCCCC1` was 61%.

`Nc1nc(-c2cccnc2)cc(-c2cc(-c3cccnc3)nc(N)n2)n1`: the growth inhibition was -3%.

For the compound `COC1=CC(=O)C2C(C1=O)C(c1ccc(Cl)cc1)[C@@H]2C` (some centres undefined), the growth inhibition was 98% (active).

Turning to `c1ccc(-c2nc3cccnc3s2)cc1`, the growth inhibition was 8%.

As to `O=[N+]([O-])c1cc(CCl)ccc1CCl`, the growth inhibition was 89% (active). The value for `COc1ccc(/C=C2\SC(=S)N(/C=C/c3nc4ccccc4[nH]c3=O)C2=O)cc1OC` was 21%; that for `CCCN(CCC)CC(O)c1cc(-c2ccc(Cl)cc2)nc2c(C)c(Cl)ccc12` (centres undefined) was 85% (active). The value for `O=C(Nc1ccccc1)OCCc1ccc(Cl)c(Cl)c1` was 39%; that for `CC(O)C(O)C(O)C(/C=N\Nc1ccccc1)=N/Nc1ccccc1` (centres undefined) was 39%; that for `C#CCCCc1ccccc1` was -55%. The value for `CC(=O)Cc1ccc[cH-]1.[Fe+2].c1cc[cH-]c1` was 8%. For `Cc1cc(I)ccc1N`, the growth inhibition is -8%. Take `FC(F)(F)c1cc(NC(=S)N2c3ccccc3-n3cccc3C2c2cccnc2)cc(C(F)(F)F)c1` (centres undefined): the growth inhibition is 18%. The value for `CC(C)(CN1CCCCC1)C(=O)CC(SCCS(=O)(=O)O)c1ccc(Br)cc1` (centres undefined) was -4%; that for `C[Si](C)(C)CNC(=O)OCc1ccccc1` was 10%. The value for `CC(C(=O)N1C(=O)N(C(=O)[C@H](C)C(O)c2ccccc2)[C@H](c2ccccc2)[C@H]1c1ccccc1)[C@@H](O)c1ccccc1` (some centres undefined) was -1%; that for `Oc1cccc2c(Cl)ccnc12` was 81% (active); that for `O=C1C=CC(=C(c2ccccc2)c2ccccc2)c2ccccc21` was 2%. The value for `S=C(S)NN1CCOCC1` was 86% (active).
